# According to publication PMC5540273 (PLoS ONE, 2017):
# Values joined by “and” are separate entries in the source; they are usually repeats but may differ in a detail not shown here. Identical values can stand only once. Like-named read-outs stand apart in the source and are kept apart here.
# Legend:
# [1] = test system: T1, LKB1; settings: concentration: 1 μM, replicates: in singlicate, n = 1
# T1 construct: gene STK11
# [2] = test system: T2, LOK; settings: concentration: 1 μM, replicates: in singlicate, n = 1
# T2 construct: gene STK10
# [3] = test system: LRRK2; settings: concentration: 1 μM, replicates: in singlicate; n = 1
# [4] = test system: LTK; settings: concentration: 1 μM, replicates: in singlicate; n = 1
# [5] = test system: LYN; settings: concentration: 1 μM, replicates: in singlicate, n = 1
# [6] = test system: T3, LZK; settings: concentration: 1 μM, replicates: in singlicate, n = 1
# T3 construct: gene MAP3K13
# [7] = test system: MAK; settings: concentration: 1 μM, replicates: in singlicate, n = 1
# [8] = test system: MAP3K15; settings: concentration: 1 μM, replicates: in singlicate, n = 1
# [9] = test system: MAP3K1; settings: concentration: 1 μM, replicates: in singlicate, n = 1
# [10] = test system: MAP3K2; settings: concentration: 1 μM, replicates: in singlicate, n = 1
# [11] = test system: MAP3K3; settings: concentration: 1 μM, replicates: in singlicate, n = 1
# [12] = test system: MAP3K4; settings: concentration: 1 μM, replicates: in singlicate, n = 1
# [13] = test system: MAP4K2; settings: concentration: 1 μM, replicates: in singlicate, n = 1
# [14] = test system: MAP4K3; settings: concentration: 1 μM, replicates: in singlicate, n = 1
# [15] = test system: MAP4K4; settings: concentration: 1 μM, replicates: in singlicate; n = 1
# [16] = test system: MAP4K5; settings: concentration: 1 μM, replicates: in singlicate; n = 1
# [17] = test system: MAPKAPK2; settings: concentration: 1 μM, replicates: in singlicate, n = 1
# [18] = test system: MAPKAPK5; settings: concentration: 1 μM, replicates: in singlicate, n = 1
# [19] = test system: MARK1; settings: concentration: 1 μM, replicates: in singlicate; n = 1
# [20] = test system: MARK2; settings: concentration: 1 μM, replicates: in singlicate, n = 1
# 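Further: KINOMEscan kinase panel screen.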
smiles,measurement,setting,value
O=C(NCCCN1CCCC1=O)c1cnc(NCc2cc(Cl)ccc2Cl)nc1NC1CCNCC1,%Inh,[1],0%
same,%Inh,[2],4%
same,%Inh,[3],0%
same,%Inh,[4],0%
same,%Inh,[5],1%
same,%Inh,[6],0%
same,%Inh,[7],84%
same,%Inh,[8],0%
same,%Inh,[9],0%
same,%Inh,[10],79%
same,%Inh,[11],57%
same,%Inh,[12],12%
same,%Inh,[13],0%
same,%Inh,[14],16%
same,%Inh,[15],0%
same,%Inh,[16],19%
same,%Inh,[17],0%
same,%Inh,[18],0%
same,%Inh,[19],0%
same,%Inh,[20],0%
COc1ccc(-c2oc3ncnc(N)c3c2-c2ccc(OC)cc2)cc1 [SB-589132],%Inh,[1],28%
same,%Inh,[2],0%
same,%Inh,[3],33%
same,%Inh,[4],0%
same,%Inh,[5],4%
same,%Inh,[6],51%
same,%Inh,[7],11%
same,%Inh,[8],0%
same,%Inh,[9],10%
same,%Inh,[10],0%
same,%Inh,[11],0%
same,%Inh,[12],0%
same,%Inh,[13],0%
same,%Inh,[14],0%
same,%Inh,[15],0%
same,%Inh,[16],0%
same,%Inh,[17],19%
same,%Inh,[18],0%
same,%Inh,[19],0%
same,%Inh,[20],0%
Cl.O=S(=O)(c1cccc(F)c1)c1ccc(Nc2ncnc3cc(Br)sc23)cc1Cl [GSK306886],%Inh,[1],10%
same,%Inh,[2],6%
same,%Inh,[3],0%
same,%Inh,[4],0%
same,%Inh,[5],0%
same,%Inh,[6],0%
same,%Inh,[7],10%
same,%Inh,[8],0%
same,%Inh,[9],24%
same,%Inh,[10],7%
same,%Inh,[11],0%
same,%Inh,[12],9%
same,%Inh,[13],0%
same,%Inh,[14],0%
same,%Inh,[15],0%
same,%Inh,[16],0%
same,%Inh,[17],0%
same,%Inh,[18],0%
same,%Inh,[19],0%
same,%Inh,[20],0%
FC(F)(F)c1ccc(-c2nn3ncccc3c2-c2ccnc(Nc3cccc(C(F)(F)F)c3)n2)cc1 [GW828205],%Inh,[1],0%
same,%Inh,[2],16%
same,%Inh,[3],17%
same,%Inh,[4],0%
same,%Inh,[5],0%
same,%Inh,[6],0%
same,%Inh,[7],22%
same,%Inh,[8],0%
same,%Inh,[9],0%
same,%Inh,[10],0%
same,%Inh,[11],21%
same,%Inh,[12],8%
same,%Inh,[13],0%
same,%Inh,[14],0%
same,%Inh,[15],4%
same,%Inh,[16],0%
same,%Inh,[17],0%
same,%Inh,[18],0%
same,%Inh,[19],3%
same,%Inh,[20],0%
CCn1c(-c2ccncc2)nc2cnccc21 [SB-735216],%Inh,[1],0%
same,%Inh,[2],0%
same,%Inh,[3],0%
same,%Inh,[4],0%
same,%Inh,[5],19%
same,%Inh,[6],59%
same,%Inh,[7],12%
same,%Inh,[8],47%
same,%Inh,[9],10%
same,%Inh,[10],6%
same,%Inh,[11],10%
same,%Inh,[12],23%
same,%Inh,[13],12%
same,%Inh,[14],0%
same,%Inh,[15],1%
same,%Inh,[16],0%
same,%Inh,[17],16%
same,%Inh,[18],29%
same,%Inh,[19],16%
same,%Inh,[20],100%
Clc1ccc(-c2cc(-c3c[nH]nc3-c3ccccn3)ccn2)cc1 [GW681251],%Inh,[1],0%
same,%Inh,[2],30%
same,%Inh,[3],46%
same,%Inh,[4],0%
same,%Inh,[5],0%
same,%Inh,[6],0%
same,%Inh,[7],14%
same,%Inh,[8],0%
same,%Inh,[9],26%
same,%Inh,[10],3%
same,%Inh,[11],0%
same,%Inh,[12],19%
same,%Inh,[13],0%
same,%Inh,[14],0%
same,%Inh,[15],63%
same,%Inh,[16],18%
same,%Inh,[17],13%
same,%Inh,[18],0%
same,%Inh,[19],0%
same,%Inh,[20],0%
COc1ccc(-c2nc3n(c2-c2ccncc2)CCC3)cc1 [SKF-104493],%Inh,[1]; 1 µM,27% and 21%
same,%Inh,[2]; 1 µM,19% and 11%
same,%Inh,[3],0%
same,%Inh,[4],2%
same,%Inh,[5]; 1 µM,9% and 0%
same,%Inh,[6]; 1 µM,0% and 5%
same,%Inh,[7]; 1 µM,19% and 0%
same,%Inh,[8]; 1 µM,3% and 4%
same,%Inh,[9]; 1 µM,11% and 1%
same,%Inh,[10]; 1 µM,6% and 0%
same,%Inh,[11]; 1 µM,6% and 0%
same,%Inh,[12]; 1 µM,28% and 3%
same,%Inh,[13]; 1 µM,7% and 0%
same,%Inh,[14]; 1 µM,0% and 8%
same,%Inh,[15],0%
same,%Inh,[16],0%
same,%Inh,[17]; 1 µM,12% and 9%
same,%Inh,[18]; 1 µM,13% and 10%
same,%Inh,[19],0%
same,%Inh,[20]; 1 µM,0% and 11%
